According to PubChem BioAssay (NCATS):
Inconclusive results are not listed. Entries that show only a call come without a potency. A number with no mark means an inactive call. Active and inactive are the calls of the source. Calls come from the whole dose curve; as a rule, active = well fitted curve in the direction sought with a large enough effect; inconclusive = small, poorly fitted or top-dose-only effect, or another doubt; inactive = no such curve, though single readings can be large; an effect the other way counts as inactive or inconclusive.

Tests used:
[1] = target: Cellular tumor antigen p53 (Homo sapiens) (UniProt P04637); assay: Primary qHTS for small molecule compounds that upregulate eGFP-tagged delta133p53alpha (in N-terminal) cells. (AID 2060322); conditions: NCI-H358 eGFP-delta133p53alpha fluorescence, 24 h; activation: active compounds read high; note: nearly all actives have a fitted effect of over 75% in size; note: potency is the fitted concentration of half-maximal effect
Procedure, shortened: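 NCI-H358 cells pre-induced 24 h with 10 ng/ml doxycycline to express N-terminal eGFP-delta133p53alpha, then dosed 24 h at 37C without doxycycline; fixed, Hoechst-stained, GFP intensity by laser scanning cytometry, normalized to DMSO (0%) and 57.5 uM 5-azacytidine (100%).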

[2] = target: Aldehyde dehydrogenase, mitochondrial (Homo sapiens) (UniProt P05091); assay: qHTS for Inhibitors of the Aldehyde Dehydrogenase Family (ALDH2) Primary screen (AID 2061308); conditions: ALDH2 enzyme inhibition qHTS, 1536-well; series mostly up to 56 µM; note: nearly all actives have a fitted effect of over 55% in size
[3] = target: Retinaldehyde dehydrogenase 3 (Homo sapiens) (UniProt P47895); assay: qHTS for Inhibitors of the Aldehyde Dehydrogenase Family (ALDH1A3) Primary screen (AID 2061315); conditions: ALDH inhibition qHTS; series mostly up to 56 µM

Sequence of Cellular tumor antigen p53 (Homo sapiens) (P04637 whole entry, looked up): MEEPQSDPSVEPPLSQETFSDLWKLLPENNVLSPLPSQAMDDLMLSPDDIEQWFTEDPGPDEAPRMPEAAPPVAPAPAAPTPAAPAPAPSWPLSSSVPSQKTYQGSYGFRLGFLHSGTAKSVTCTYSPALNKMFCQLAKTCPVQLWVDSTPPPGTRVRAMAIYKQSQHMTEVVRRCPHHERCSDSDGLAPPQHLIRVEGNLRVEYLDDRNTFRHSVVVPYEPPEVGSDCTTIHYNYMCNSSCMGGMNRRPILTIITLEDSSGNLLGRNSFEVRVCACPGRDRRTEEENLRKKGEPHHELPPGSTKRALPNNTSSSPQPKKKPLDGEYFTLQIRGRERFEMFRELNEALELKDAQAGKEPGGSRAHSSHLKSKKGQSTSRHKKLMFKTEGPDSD

Row | Compound | activation [1] [%] | Potency [2] | Potency [3] | activity change, negative = inhibition [2] | activity change, negative = inhibition [3] | Potency [1]
1 | Clc1ccc(CN[C@H]2CCN(c3ncc(Br)cn3)C2)c(Cl)c1 | 3.57 | inactive | inactive | – | – | –
2 | CC1(CO)CC2C(O)C3=C(CC(C)(O)C2C1)C(=O)OC3 (stereo unspecified) | -12.2 | inactive | inactive | – | – | –
3 | N[C@H]1C[C@H]1c1ccc(-c2cccc(O)c2)cc1 | 1.67 | inactive | inactive | – | – | –
4 | COc1ccc(S(=O)(=O)N2CCC[C@H]2C(=O)Nc2cc(C)cc(C)c2)cc1 | -17.2 | inactive | inactive | – | – | –
5 | CC1OC(OC2C(CO)OC(OCC3OC(OC(=O)C45CCC(C)(C)CC4C4=CCC6C7(C)CCC(OC8OC(C(=O)O)C(O)C(OC9OC(CO)C(O)C(O)C9O)C8O)C(C)(C)C7CCC6(C)C4(C)CC5)C(O)C(O)C3O)C(O)C2O)C(O)C(O)C1O (stereo unspecified) | 18.3 | – | – | -0.0745% [at 11.2 µM] | -5.8% [at 11.2 µM] | –
6 | C[C@@H]1O[C@@H](OC[C@H]2O[C@@H](OCC3CCC4CC3C4(C)C)[C@H](O)[C@@H](O)[C@@H]2O)[C@H](O)[C@H](O)[C@H]1O (stereo partly specified) | 16.1 | inactive | inactive | – | – | –
7 | C/C=C/C=C/C=C/C(=O)O[C@@H]1[C@@H](OC)C2=C(C(=O)N(C(CCC(=O)O)C(=O)O)C2)[C@@]2(C)CCCC(C)(C)[C@H]12 (stereo partly specified) | -27.5 | inactive | inactive | – | – | –
8 | CC1(O)CC(O)C2C(C(=O)O)=COC(OC3OC(CO)C(O)C(O)C3OC(=O)/C=C/c3ccc(O)cc3)C21 (stereo unspecified) | -15.3 | inactive | inactive | – | – | –
9 | COC(=O)C1=C[C@@H](O)[C@@H](O)[C@H](O[C@@H]2O[C@H](COC(=O)/C=C/c3ccccc3)[C@@H](O)[C@H](O)[C@H]2O)C1 | -3.05 | inactive | inactive | – | – | –
10 | C=CC1(C)C=C2C(=O)CC3C(C)(C)CCCC3(C(=O)O)C2(O)CC1 (stereo unspecified) | -15.3 | inactive | inactive | – | – | –
11 | CSCC1OC(n2cnc3c(N)ncnc32)C(O)C1O (stereo unspecified) | 6.11 | inactive | inactive | – | – | –
12 | O=C(OCc1cccc(O)c1O[C@@H]1O[C@H](CO)[C@@H](O)[C@H](O)[C@H]1O)C1(O)C(=O)C2C=CC1C1C=CC(=O)C(O)(C(=O)OCc3cccc(O)c3O[C@@H]3O[C@H](CO)[C@@H](O)[C@H](O)[C@H]3O)C21 (stereo partly specified) | -29.8 | inactive | inactive | – | – | –
13 | CC1OC2OC(=O)C3(C)CC4=C(CO)C5=C(CC(=O)C4(C)C(C1=O)C23)C(C)(C)OC(=O)C5 (stereo unspecified) | -7.63 | inactive | inactive | – | – | –
14 | C[C@@H]1CC[C@@]2(OC1)O[C@H]1C[C@H]3[C@@H]4CC=C5C[C@@H](O)CC[C@]5(C)[C@H]4CC[C@]3(C)[C@H]1[C@@H]2C | -4.46 | inactive | inactive | – | – | –
15 | CC12CCC(=O)C=C1C(O)CC1C2C(O)CC2(C)C1CC[C@]2(O)C(=O)CO (stereo partly specified) | 5.67 | inactive | inactive | – | – | –
16 | O=C(NCc1ccccc1-c1ccccc1C(=O)NCCc1ccccn1)OCc1ccccc1 | 1 | inactive | inactive | – | – | –
17 | COC(=O)c1cc(OC)c(O[C@@H]2O[C@@H](C)[C@H](O)[C@@H](O)[C@H]2O)c(OC)c1 | 1.53 | inactive | inactive | – | – | –
18 | CO[C@H]1C=C2C(CC[C@H](O[C@@H]3O[C@H](CO)[C@@H](O)[C@@H](O)[C@H]3O)C2(C)C)[C@]2(C)CC[C@]3(C)C([C@H](C)C(O)C(C=C(C)C)O[C@@H]4O[C@H](CO)[C@@H](O)[C@@H](O)[C@H]4O)CC[C@@]3(C)C12 (stereo partly specified) | 0.763 | inactive | inactive | – | – | –
19 | CC1OC(=O)C[C@@H]2C(C(=O)O)=CO[C@@H](O[C@H]3O[C@H](CO)[C@@H](O)[C@H](O)[C@H]3O)[C@H]12 (stereo partly specified) | -23.2 | inactive | inactive | – | – | –
20 | O=C(/C=C/c1ccc(O)cc1)O[C@H]1[C@H](OC2CCCCC2O)O[C@H](CO)[C@@H](O)[C@@H]1O (stereo partly specified) | -11.5 | inactive | inactive | – | – | –
21 | C[C@@H]1O[C@@H](O[C@H]2[C@H](O)[C@@H](O[C@@H]3O[C@H](CO)[C@@H](O)[C@H](O[C@@H]4O[C@H](CO)[C@@H](O)[C@H](O)[C@H]4O)[C@H]3O)[C@H](O[C@H]3CC[C@@]4(C)C(=CC[C@@H]5C4CC[C@@]4(C)C5C[C@@H]5OC6(CC[C@@](C)(CO[C@@H]7O[C@H](CO)[C@@H](O)[C@H](O)[C@H]7O)O6)[C@@H](C)[C@@H]54)C3)O[C@@H]2CO)[C@H](O)[C@H](O)[C@H]1OC1OC(CO)C(O)C(O)C1O (stereo partly specified) | 13 | – | – | -9.01% [at 11.2 µM] | -22.4% [at 11.2 µM] | –

Row | Compound | activation [1] [%] | Potency [2] | Potency [3] | activity change, negative = inhibition [2] | activity change, negative = inhibition [3] | Potency [1]
22 | CC1(C)C2CC[C@@]34CC(CC[C@H]3[C@]2(C)CC[C@@H]1O[C@@H]1O[C@H](CO)[C@@H](O)[C@H](O)[C@H]1O)[C@](C)(O)C4 (stereo partly specified) | -22.1 | inactive | inactive | – | – | –
23 | C=C1C(=O)O[C@@H]2C=C(COC(C)=O)CC/C=C(\CO)CC[C@@H]12 | 3.82 | inactive | inactive | – | – | –
24 | CCOC(=O)c1csc(Nc2ccc(Cl)cc2)n1 | -7 | inactive | inactive | – | – | –
25 | CC(=O)OC12CC(C)C(OC(=O)c3ccccc3)C1/C=C(/C)C(OC(=O)c1ccccc1)CC(=O)C(C)(C)/C=C/C(C)C2=O (stereo unspecified) | -7.14 | inactive | inactive | – | – | –
26 | CC(C)=CCC/C(C)=C/CCC1(C)Oc2c(c(O)cc3c2CN(C(CCC(=O)O)C(=O)O)C3=O)CC1O (stereo unspecified) | -13.7 | inactive | inactive | – | – | –
27 | OC[C@@]1(O)CO[C@H](OC[C@H]2O[C@@H](OC(CCCCc3ccc(O)cc3)CCc3ccc(O)cc3)[C@H](O[C@H]3OC[C@](O)(CO)[C@H]3O)[C@@H](O)[C@@H]2O)[C@@H]1O (stereo partly specified) | -2.29 | inactive | inactive | – | – | –
28 | CC(=O)C1=CCC2C3CCC4CC(O[C@@H]5O[C@H](CO)[C@@H](O[C@@H]6O[C@@H](C)[C@H](O)[C@@H](O)[C@H]6O)[C@H](O)[C@H]5O[C@@H]5O[C@H](CO)[C@@H](O)[C@H](O)[C@H]5O)CCC4(C)C3CCC12C (stereo partly specified) | -10.7 | inactive | inactive | – | – | –
29 | CC(=O)OCC1=C[C@@H]2OC(=O)C3=CO[C@@H](O[C@@H]4O[C@H](CO)[C@@H](O)[C@H](O)[C@H]4O)[C@H]1[C@@H]32 | -16.8 | inactive | inactive | – | – | –
30 | C[C@H]1C(=O)N2c3ccccc3[C@@]3(O)C[C@@H]4C(=O)N[C@](C)(c5nc6ccccc6c(=O)n54)N1[C@@H]23 | -2.29 | inactive | inactive | – | – | –
31 | C/C(CO)=C1/CCC23COC(C2)C(O)(C(=O)O)CCC13 (stereo unspecified) | 0 | inactive | inactive | – | – | –
32 | Cc1cc(C(N)=O)ccc1-n1c(CCC(=O)O)ccc1-c1ccc(-n2ccnc2)cc1 | -2.68 | inactive | inactive | – | – | –
33 | C[C@@H]1O[C@@H](O[C@H]2[C@@H](OC(=O)[C@]34CCC(C)(C)CC3C3=CCC5[C@@]6(C)C[C@H](O)[C@H](O[C@@H]7O[C@H](C(=O)O)[C@@H](O)[C@H](O)[C@H]7O)[C@@](C)(C(=O)O)C6CC[C@@]5(C)[C@]3(C)CC4)OC[C@H](O)[C@@H]2O)[C@H](O)[C@H](O)[C@H]1O[C@@H]1OC[C@@H](O)[C@H](O)[C@H]1O (stereo partly specified) | -8.93 | inactive | inactive | – | – | –
34 | CN=C(N)NCCCCC/C=C(/C)CC(C)C1OC(=O)C(C)C(O)/C=C/C(C)C(O)CC(O)C(C)C(O)CCC(C)C(O)CC2(O)OC(CC(OC(=O)CC(=O)O)CC(O)CC(O)C(C)C(O)/C(C)=C/CCC1C)CC(O)C2O (stereo unspecified) | -19.1 | inactive | inactive | – | – | –
35 | CC1CC(=O)C2C(O)(C1)CC(O)C13OC1c1c(O)cccc1C(=O)C23O (stereo unspecified) | -1.53 | inactive | inactive | – | – | –
36 | CC(=O)O[C@@H]1[C@H](O[C@@H]2OC[C@](O)(CO)[C@H]2O)[C@@H](O[C@@H]2O[C@@H](C)[C@H](O)[C@@H](O[C@@H]3O[C@H](CO)[C@@H](O)[C@H](O)[C@H]3O)[C@H]2O)[C@H](OC(=O)[C@]23CCC(C)(C)C[C@H]2C2=CCC4[C@@]5(C)C[C@H](O)[C@H](O[C@@H]6O[C@H](C(=O)O)[C@@H](O)[C@H](O)[C@H]6O)[C@@](C)(C(=O)O)C5CC[C@@]4(C)[C@]2(C)CC3)O[C@@H]1C (stereo partly specified) | -16.8 | – | – | 3.67% [at 11.2 µM] | -13.4% [at 11.2 µM] | –
37 | CC(C)(C)Nc1nc2cc(Cl)c(Cl)cc2nc1S(C)(=O)=O | – | inactive | inactive | – | – | 3.38 µM (active)
38 | COc1ccc(C(=O)Nc2ncc(-c3ccc(C(=O)O)cc3)s2)cc1 | – | inactive | inactive | – | – | 10.7 µM (active)
39 | COc1c2c(c(C)c3c1C(=O)OC3)OC1(C)CC(O)C34OC(OC)(OC3(C)C)C(O)CC4(C)C1C2 (stereo unspecified) | -2.29 | inactive | inactive | – | – | –
40 | CCC[C@@H]1C[C@@H](C(=O)N[C@@H]([C@H]2O[C@H](SC)[C@H](O)[C@@H](O)[C@@H]2O)[C@@H](C)O)N(C)C1 | 7 | inactive | inactive | – | – | –
41 | C=C(C)C1CCC2(C(=O)O)CCC3(C(=O)O)C(CCC4C5(C)CCC(O)C(C)(C(=O)O)C5CCC43C)C12 (stereo unspecified) | -3.82 | inactive | inactive | – | – | –
42 | CC1(C)CC[C@]2(C(=O)O[C@@H]3O[C@H](CO)[C@@H](O)[C@H](O)[C@H]3O)CC[C@]3(C)C(=CCC4[C@@]5(C)CC[C@H](O[C@@H]6O[C@H](C(=O)O)[C@H](O)[C@H](O)[C@H]6O)C(C)(C)C5CC[C@]43C)[C@@H]2C1 (stereo partly specified) | -2.68 | inactive | inactive | – | – | –
